The text below walks through data of PubChem BioAssay (NCATS).

Records with an inconclusive call do not appear. Activity calls are given as the source filed them. The call rests on the fitted dose curve; in most records, active means well fitted inhibition curve with a large enough effect; inconclusive means small, poorly fitted or top-dose-only effect; inactive means flat fitted curve, though single readings scatter.

This assay has as its system HACAT. Briefly: qHTS assay to identify novel small-molecules to repurpose for Merkel cell carcinoma treatment (AID 1296009). Further: nearly all actives have a fitted effect of over 60% in size. The settings on record: MCC and control cell lines, CellTiter-Glo viability, 72 h; at 44.8 µM (top of the series) unless noted. The procedure, abridged:
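Dose-response viability screen; 72 hr exposure at 37 degree celsius; CellTiter-Glo added, 10 min room temperature, luminescence read; RLUs scaled between no-cell and DMSO wells.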
(Quantitative high-throughput screening tests each substance at several concentrations.)
With `C=CC1(C)C=C2C(O)CC3C(C)(C(=O)O)CCCC3(C)C2CC1` (centres undefined), the compound was classed as inactive. Regarding `CC1CC(O)C2(C)C(C(=O)O)=CCCC2C1(C)CCc1ccoc1` (centres undefined), the call was inactive. For `COCCCNCC1COc2ccccc2O1` (centres undefined) the value was “inactive”. On to `CC(=O)O[C@@H]1C[C@@]23C[C@@]24CC[C@H](OC2OC[C@@H](O)[C@H](O)[C@H]2O)C(C)(C)[C@@H]4CC[C@H]3[C@]2(C)CC3OC4(C[C@@H](C)C3[C@@]12C)OCC1(C)OC14` (some centres undefined), for which the outcome was “inactive [at 17.4 µM]”.

Take `C[C@@H]1C(=O)O[C@H]2CC34[C@H]5C[C@@H](C(C)(C)C)C36[C@@H](OC(=O)[C@@H]6O)OC4(C(=O)O5)[C@]21O` (some centres undefined): the outcome was inactive. As for `CC1(C)C(O)CCC2(C)C1C(O)C=C1COC(=O)C12O` (centres undefined), the result was inactive. For `CCCCNC(=O)[C@@H]1Cc2ccccc2N1C(=O)[C@@H](N)CC` the value was “inactive”; for `NCCCC[C@H](NC(=O)[C@@H]1Cc2ccccc2CN1C(=O)CCC(=O)c1ccccc1)C(=O)NCC(c1ccccc1)c1ccccc1`, “inactive”; for `CC1CCC2(C(=O)OC3OC(CO)C(O)C(O)C3O)CCC3(C(=O)O)C(=CCC4C5(C)CCC(OC6OC(C)C(O)C(O)C6O)C(C)(C)C5CCC43C)C2C1C` (centres undefined), “inactive [at 17.4 µM]”. Regarding `CC(=O)N1CCN(NC(=O)c2ccc(F)cc2)CC1`, the result was inactive. `COc1cc(C2Oc3c(OC)cc(/C=C/C(=O)OC[C@H]4O[C@@H](OC(C)(C)C(=O)O)[C@H](O)[C@@H](O)[C@@H]4O)cc3C2CO)ccc1O` (some centres undefined): the outcome was “inactive [at 17.4 µM]”. Take `CC1=C2C(=O)C=C(CO)[C@@H]2[C@H]2OC(=O)[C@H](C)[C@@H]2[C@@H](O)C1`: the result was inactive. In the case of `C[C@@H]1O[C@@H](O[C@H]2[C@H](O)[C@@H](C(=O)O)O[C@@H](O[C@H]3CC[C@@]4(C)C(CC[C@]5(C)C4CC=C4C6CC(C)(C)CC[C@]6(C(=O)O)CC[C@]45C)C3(C)C)[C@@H]2O[C@@H]2O[C@H](CO)[C@@H](O)[C@H](O)[C@H]2O)[C@H](O)[C@H](O)[C@H]1O` (some centres undefined), the outcome is “inactive [at 9.27 µM]”. Take `C(#Cc1cccc(CN2CCOCC2)c1)CCN1CCCCC1`: the compound was called inactive. Consider `C[C@@H]1C(=O)O[C@H]2[C@H]1CC[C@@]1(C)C(=O)C=C[C@](C)(O)[C@H]21`, for which the result was inactive. Consider `CC(C)C(=O)O[C@@H]1[C@@H](O)[C@@H](O[C@H]2O[C@H](CO)[C@@H](O)[C@H](O)[C@H]2O)O[C@H](CO)[C@H]1O`, for which the outcome is “inactive [at 17.4 µM]”. Regarding `O=C(NCC(=O)N1CC[C@H](NC2CCC(O)(c3ccc(-c4ncccn4)cn3)CC2)C1)c1cccc(C(F)(F)F)c1` (some centres undefined), the call was inactive. Take `CCCCS(=O)(=O)Nc1ncnc(OCCOc2ncc(Br)cn2)c1-c1ccc(Br)cc1`: the result was inactive.

`COc1cc([C@H]2OC[C@]3(OC(C)=O)[C@@H](c4ccc(O[C@@H]5O[C@H](CO)[C@@H](O)[C@H](O)[C@H]5O)c(OC)c4)OC[C@H]23)ccc1O`: the outcome is “inactive [at 17.4 µM]”. In the case of `O=C1NC(=Nc2ccccc2F)S/C1=C\c1ccc(C(=O)O)cc1`, the call was inactive. For `C=C(C)[C@H]1C[C@@H](O)C(=C)CC[C@@H](O)C(=C)[C@@H](O)C1` the value was “inactive”. As for `CC(=O)OC[C@]12[C@H](OC(C)=O)C(=O)[C@@H]3[C@@H](OC(C)=O)[C@@]14O[C@@]3(C)COC(=O)c1cccnc1[C@@H](C)[C@H](C)C(=O)O[C@@H]([C@H](OC(C)=O)[C@@H]2OC(C)=O)[C@]4(C)O`, the outcome is “inactive [at 17.4 µM]”. On to `CCOC(=O)[C@H]1O[C@@H]1C(=O)N[C@@H](CC(C)C)C(=O)NCCC(C)C`, for which the call was inactive. Regarding `C=C1C[C@]23C[C@H]1CC[C@H]2[C@]1(C)CCC[C@@]2(CO)C(=O)O[C@H]([C@H]21)[C@@H]3O`, the outcome was inactive. To `COc1ccc(/C=C/C(=O)O[C@@H]2[C@@H](OC(C)=O)[C@@H](OC(C)=O)[C@H](O[C@H]3[C@@H]4C=CO[C@@H](O[C@@H]5O[C@H](CO)[C@@H](O)[C@H](O)[C@H]5O)[C@@H]4[C@@]4(CO)O[C@@H]34)O[C@H]2C)cc1O` belongs “inactive [at 17.4 µM]”. On to `O=C(O[C@@H]1O[C@H](CO)[C@@H](O)[C@H](O)[C@H]1O)c1c(O)cc(O)cc1/C=C/c1ccccc1`, for which the outcome was “inactive [at 17.4 µM]”. To `COC(=O)C1=COC(O[C@@H]2O[C@H](CO)[C@@H](O)[C@H](O)[C@H]2O)/C(=C\COC(=O)c2ccc(OC3OC(CO)C(O)C(O)C3O)c(OC)c2)C1CC(=O)OCCc1ccc(O)cc1` (some centres undefined) belongs “inactive [at 9.27 µM]”; to `CC(C)=CCC/C(C)=C/CC/C(C)=C/CC[C@]1(C)CCc2cc(O)cc(C)c2O1`, “inactive [at 17.4 µM]”. In the case of `C=C1CCC2C(C)(C)C(O)CCC2(C)C1CCC(C)CCOC(=O)CCC(=O)O` (centres undefined), the outcome was “inactive [at 17.4 µM]”. For the compound `C=C1CC23CC1(O)CCC2C1=CC2OC(=O)C(C)(C2O)C1C3C(=O)O` (centres undefined), the result was inactive.

For `CC(C)(O)c1ccc2c(c1)C(=O)CC1[C@](C)(CO)CCC[C@]21C` (some centres undefined), the outcome was inactive. Regarding `CN1CCC(c2c[nH]c3ccc(NC(=O)c4ccc(F)cc4)cc23)CC1`, the outcome was inactive. Regarding `C[C@@H]1CC[C@]2(C(=O)O)CC[C@]3(C)C(=CCC4[C@]5(C)C(CC[C@]43C)C(C)(C)[C@@H](O)[C@H](O)[C@@H]5O)C2[C@]1(C)O` (some centres undefined), the outcome was “inactive [at 17.4 µM]”. To `CC[C@H]1OC(=O)[C@H](C)[C@@H](OC2C[C@@](C)(OC)[C@@H](O)[C@H](C)O2)[C@H](C)[C@@H](OC2O[C@H](C)C[C@H](NC)[C@H]2O)[C@](C)(O)C[C@@H](C)CN(C)[C@H](C)[C@@H](O)[C@]1(C)O` (some centres undefined) belongs “inactive”. Regarding `COc1ccc(C2=CC(=O)OC2Cc2ccc(O)cc2)c(O)c1` (centres undefined), the outcome was inactive.

On to `Cn1ccnc1CCOC(c1cc2nccc(C(=O)O)c2[nH]1)c1ccccc1Cl` (centres undefined), for which the result was inactive.

Turning to `CC1=C(C)C(=O)OC(C(C)C2C(O)CC3C4C5OC5C5(O)CC(OC6OC(CO)C(O)C(O)C6O)CC(O)C5(C)C4CCC32C)C1` (centres undefined), the outcome was “inactive [at 17.4 µM]”.

Consider `O=C(O)C[C@@H](NC(=O)c1cc(-c2ccc(-c3ccncc3)cc2)cs1)c1ccccc1`, for which the outcome was inactive. For `CC1(C)CC2C3=CCC4C5(C)CCC(OC6OC(C(=O)O)C(O)C(O)C6OC6OC(CO)C(O)C(O)C6OC6OC(CO)C(O)C(O)C6O)C(C)(CO)C5CCC4(C)C3(C)CCC2(C)C(OC2OCC(O)C(OC3OC(CO)C(O)C(O)C3O)C2O)C1O` (centres undefined) the value was “inactive [at 9.27 µM]”.
